# Source: PubChem BioAssay
# VDR inh: inhibitors of human vitamin D receptor | P11473 | 0.93% of 400,000 active | Potency, µM, for the others: max response, negative = inhibition, usual class: inhibitors | VDR-SRC2-3 peptide fluorescence polarization, 2 h; note: % is set by controls: 0 for no effect and ±100 for the full control effect
#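 FP read-out; VDR + SRC2-3 coactivator peptide; 23 nl compound by pintool; 2 h RT incubation; reagents held at 4 deg C, protected from light.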
# EPAC2 ag: agonists of human EPAC2 (RAPGEF4); EPAC2 activation, biochemical qHTS; response scale: 100% = 6.5 mM cAMP response; Potency, µM (titrated, usually from 154 µM), for inactives: at the top dose activation, usual class: activators; Q8WZA2; AID 720711; 0.079% of 360,000 active; note: nearly all actives have a fitted effect of over 50% in size
# Target sequence (Q8WZA2 whole entry, looked up): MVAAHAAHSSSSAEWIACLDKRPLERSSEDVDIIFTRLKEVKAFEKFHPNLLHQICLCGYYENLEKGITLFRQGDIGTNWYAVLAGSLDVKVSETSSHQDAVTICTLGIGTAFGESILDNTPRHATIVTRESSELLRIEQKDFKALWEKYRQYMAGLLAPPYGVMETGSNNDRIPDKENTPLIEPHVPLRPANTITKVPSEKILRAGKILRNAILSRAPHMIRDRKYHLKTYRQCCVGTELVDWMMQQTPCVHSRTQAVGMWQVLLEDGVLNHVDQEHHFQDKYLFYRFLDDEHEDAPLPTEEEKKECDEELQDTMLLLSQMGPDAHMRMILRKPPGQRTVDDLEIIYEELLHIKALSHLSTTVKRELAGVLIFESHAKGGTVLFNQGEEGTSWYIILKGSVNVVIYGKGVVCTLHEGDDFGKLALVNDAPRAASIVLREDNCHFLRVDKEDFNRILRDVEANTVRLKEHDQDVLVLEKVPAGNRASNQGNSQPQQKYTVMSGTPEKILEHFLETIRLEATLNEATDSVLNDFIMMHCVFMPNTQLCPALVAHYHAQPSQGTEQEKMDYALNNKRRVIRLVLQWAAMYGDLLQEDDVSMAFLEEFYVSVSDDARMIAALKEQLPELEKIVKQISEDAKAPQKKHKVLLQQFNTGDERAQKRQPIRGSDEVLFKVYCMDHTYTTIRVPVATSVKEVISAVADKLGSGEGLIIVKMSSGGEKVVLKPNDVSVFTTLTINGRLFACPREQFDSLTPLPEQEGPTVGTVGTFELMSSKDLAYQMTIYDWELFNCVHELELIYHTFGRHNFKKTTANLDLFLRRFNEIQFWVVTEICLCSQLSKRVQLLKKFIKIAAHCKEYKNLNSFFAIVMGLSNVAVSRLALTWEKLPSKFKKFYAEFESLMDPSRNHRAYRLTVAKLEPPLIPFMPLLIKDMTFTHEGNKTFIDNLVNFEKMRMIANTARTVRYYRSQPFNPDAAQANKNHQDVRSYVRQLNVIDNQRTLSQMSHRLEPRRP
#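 EPAC2 (100 nM) mixed with Rap1B loaded with BODIPY-GDP (250 nM) plus 50 uM unlabeled GDP; compounds pinned in, 5 min RT, then read every 5 min for 30 min (ex 480, em 540 nm). Normalized to cAMP control.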
# EPAC1 antagonist: blocks human EPAC1 exchange factor; O95398; EPAC1 GEF assay, Rap1b-BODIPY-GDP exchange fluorescence; Potency, µM (titrated, usually from 115 µM), inactives show top-dose activity change, negative = inhibition, usual class: inhibitors; 0.14% of 360,000 active; AID 720709;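 note: plate controls were vehicle for no effect and positive control for full effect; nearly all actives have a fitted effect of over 50% in size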
# EPAC2 antag: antagonists of human EPAC2. 0.18% of 360,000 active. Potency, µM (series often up to 114 µM), without a hit: at the highest dose activity, negative = inhibition, hits mostly inhibitors. EPAC2 GEF exchange of Rap1B-BODIPY-GDP, fluorescence. Q8WZA2; note: % is set by controls: 0 for no effect and ±100 for the full control effect; nearly all actives have a fitted effect of over 45% in size
# USP1-UAF1 inh: blocks the human USP1/UAF1 deubiquitinase complex; O94782; recombinant USP1/UAF1, Ub-Rhodamine cleavage fluorescence; Potency, µM (top dose mostly 57.1 µM), for inactives: at the top dose activity change, negative = inhibition, most hits filed as inhibitors; 0.23% of 390,000 active; AID 743255; note: % is set by controls: 0 for no effect and ±100 for the full control effect; nearly all actives have a fitted effect of over 60% in size
#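 1 nM enzyme complex + cpd, 15 min RT; start with Ub-Rho 150nM final; kinetic fluorescence ex 480/em 540, 6 reads q60 s. Buffer 50mM HEPES pH 7.8, 0.5mM EDTA, 0.1 mg/ml BSA, 1mM TCEP, 0.01% Tween-20.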
# EPAC1 ag: activates human EPAC1 exchange factor; O95398; EPAC1 agonist qHTS, biochemical assay; response scale: 100% = response to 6.5 mM cAMP; Potency, µM (top dose mostly 154 µM), for the others: top-dose activation, most hits filed as activators; 0.073% of 360,000 active; AID 720707; note: nearly all actives have a fitted effect of over 60% in size
#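 Multi-concentration qHTS readout: loss of Rap1B-bound BODIPY-GDP fluorescence driven by 100 nM EPAC1 with excess GDP (50 uM), monitored kinetically at room temperature; agonist response expressed relative to 6.5 mM cAMP.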
# Numbers without * were called inactive; ? = inconclusive; . = not tested or not shown. Sampled rows, rich in hits. Any-hit rate of the full collection: about 1.2%. Calls come from the whole dose curve; as a rule, active = well fitted curve in the direction sought with a large enough effect; inconclusive = small, poorly fitted or top-dose-only effect, or another doubt; inactive = no such curve, though single readings can be large; an effect the other way counts as inactive or inconclusive. Potency is the fitted concentration of half-maximal effect.
SMILES,VDR inh,EPAC2 ag,EPAC1 antagonist,EPAC2 antag,USP1-UAF1 inh,EPAC1 ag
CCOc1ccc2nc(NC(=O)CSc3nc(-c4ccccc4)c(C#N)c(=O)[nH]3)sc2c1,-5.0%,9.5%,?,?,?,-7.3%
COc1ccc2[nH]c(S(=O)Cc3ncc(C)c(OC)c3C)nc2n1 (stereo unspecified),44.7µM*,.,.,.,.,.
O=c1[nH][nH]c(-c2ccccc2O)c1C(C[N+](=O)[O-])c1ccc(Br)cc1 (stereo unspecified),?,-8.7%,17.1%,11.2µM*,-11.5%,-13.0%
CCC(c1nnnn1Cc1ccccc1)N(Cc1ccccc1)Cc1cc2cc(C)ccc2[nH]c1=O (stereo unspecified),-13.4%,.,.,.,.,.
CCCOc1ccc(/C=C/c2[nH]c(=O)[nH]c(=O)c2[N+](=O)[O-])cc1OCC,-13.0%,8.6%,-25.0%,0.7%,-11.0%,8.0%
CN(C(=O)COC(=O)CSc1ccc([N+](=O)[O-])cc1)c1ccccc1,89.1µM*,12.3%,-4.1%,-12.5%,-1.6%,4.9%
CCc1ccc(OCCCCn2c(CCNC(=O)C3CCCCC3)nc3ccccc32)cc1,-18.2%,.,.,.,.,.
c1ccc(-c2cc3nc(NCc4cccs4)ccn3n2)cc1,.,10.5%,-9.0%,-15.7%,.,17.0%
CCCCCCCC1=CC2=C(Cl)C(=O)C(C)(OC(C)=O)C(=O)C2=CO1 (stereo unspecified),50.1µM*,.,.,.,.,.
O=C(Nc1ccc(F)cc1)c1nc(SCc2ccccc2F)ncc1Cl,8.0%,.,.,.,-12.0%,.
O=C1/C(=C/c2ccncc2)SC(=S)N1Nc1ccccc1,50.1µM*,12.3%,-13.0%,0.5%,?,13.8%
CCOC(=O)/C=C1\CC(C(=O)OCC)Oc2c(OC)cccc21 (stereo unspecified),79.4µM*,8.7%,-6.2%,-12.1%,-19.2%,18.1%
O=C(NCc1ccc(OC(F)(F)F)cc1)c1cccc2c1C(=O)c1ccc(N3CCCCC3)cc1S2(=O)=O,1.0%,100µM*,21.6%,201.7%,25.1µM*,-10.7%
COc1ccc(-n2c(=O)c(CCC(=O)N3CCN(c4cccc(OC)c4)CC3)nc3ccccc32)cc1,.,-3.9%,-14.6%,1.9%,-14.0%,-18.8%
CN(C1CCCCC1)S(=O)(=O)c1ccc(S(=O)(=O)N2CCCC2)cc1,8.9%,9.9%,21.5%,1.7%,6.8%,9.1%
Cc1ccc(S(=O)(=O)/N=C2\C=C(Nc3cccc(C(=O)O)c3)C(=O)c3ccccc32)cc1,-1.1%,-0.7%,-27.5%,?,14.1µM*,-2.4%
CC(C)N1CCc2c(sc(NC(=O)c3ccc(S(=O)(=O)N4CCOCC4)cc3)c2C#N)C1,-3.6%,100µM*,-9.2%,20.5%,?,-4.1%
C=CCN1C(=O)C(CC(C)C)NC1=S (stereo unspecified),2.4%,.,.,.,.,.
Cc1ccc(C(=O)/C=C/c2ccc(F)cc2)o1,?,-4.7%,?,-14.4%,2.4%,-5.6%
O=C1CC[C@@H](C(=O)N[C@@H](Cc2cnc[nH]2)C(=O)N[C@@H](Cc2c[nH]c3ccccc23)C(=O)N[C@@H](CO)C(=O)N[C@@H](Cc2ccc(O)cc2)C(=O)O)N1,-3.3%,.,.,.,.,.
COc1ccc(-c2cccc(C3C4C=CCCC4(C)C(=O)N3Cc3ccccc3)c2)cc1 (stereo unspecified),-20.7%,.,.,.,.,.
N#Cc1c(N)n(-c2ccccc2)c(=O)c2cc([N+](=O)[O-])ccc12,44.7µM*,-12.2%,-17.0%,9.7%,4.9%,8.0%
CN[C@H](CC(C)C)C(=O)N[C@H]1C(=O)N[C@@H](CC(N)=O)C(=O)N[C@@H]2C(=O)N[C@H]3C(=O)N[C@H](C(=O)N[C@H](C(=O)O)c4cc(O)cc(O)c4-c4cc3ccc4O)[C@H](O)c3ccc(c(Cl)c3)Oc3cc2cc(c3O[C@@H]2O[C@H](CO)[C@@H](O)[C@H](O)[C@@H]2O[C@H]2C[C@](C)(N)[C@H](O)[C@H](C)O2)Oc2ccc(cc2Cl)[C@H]1O,-3.0%,.,.,.,.,.
Oc1ccc(Br)cc1C1C=C(c2ccc3c(c2)OCO3)NC(c2ccc(F)c(Br)c2)N1 (stereo unspecified),50.1µM*,.,.,.,.,.
CCOC(=O)c1c(NC(=O)c2cc(-c3ccccc3OC)on2)sc(C)c1C,79.4µM*,.,.,.,-1.2%,.
Cc1ccc(-c2ccc(CCC(=O)O)n2C(C)C)cc1,-0.2%,-2.5%,6.1%,-20.2%,-10.4%,-7.2%
CCOC(=O)C1Nc2ccc(C(=O)O)cc2C2C=CCC12 (stereo unspecified),15.8µM*,8.8%,6.0%,1.0%,17.8µM*,20.3%
O=C1CC(c2ccccc2)=NN1c1nc(-c2ccccc2)cs1,-4.5%,3.5%,?,1.6%,-21.9%,-10.1%
